Screening data (PubChem BioAssay)
D1 ag: activates the human D1 dopamine receptor; HEK293 T-REx D1 cells, calcium flux, agonist mode; P21728; 360,000 tested, 1% active; activation, % at 2 µM; AID 504660; in the data active = activation above about 30%; note: 0% is about no effect
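Inducible HEK293 T-REx D1 cells, force-coupled to calcium signalling, were plated at 4000 cells/well with tetracycline and held overnight at 30 C. After no-wash calcium dye loading, compound-evoked calcium rise over 180 s flagged agonists.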
D3 ag: D3 dopamine receptor (human) agonism. D3R DiscoveRx beta-arrestin cells, luminescence, 90 min. P35462. max activation, %. 410,000 tested, 0.58% active; in the data active = max activation above about 30%; note: 0% is about no effect
Target sequence (P35462 whole entry, looked up): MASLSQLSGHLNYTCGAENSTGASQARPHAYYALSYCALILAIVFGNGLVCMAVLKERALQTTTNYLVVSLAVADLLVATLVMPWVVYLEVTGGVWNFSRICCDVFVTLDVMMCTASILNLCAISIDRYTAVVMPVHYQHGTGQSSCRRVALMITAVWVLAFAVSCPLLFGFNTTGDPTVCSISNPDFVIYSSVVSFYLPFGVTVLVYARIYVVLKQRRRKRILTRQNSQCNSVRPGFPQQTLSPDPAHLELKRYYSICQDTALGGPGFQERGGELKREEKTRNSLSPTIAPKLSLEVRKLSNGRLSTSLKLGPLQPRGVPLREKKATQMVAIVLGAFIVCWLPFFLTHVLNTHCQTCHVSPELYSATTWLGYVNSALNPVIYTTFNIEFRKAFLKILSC
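Agonist-mode cell screen: cells plated at 1500/well and incubated overnight at 37 °C, then exposed to library compounds for 90 min at 37 °C. Detection reagent was added for 30–60 min at room temperature, and luminescence was read.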
D3 antag: antagonists of human D3 dopamine receptor | D3R cells, DiscoveRx beta-arrestin luminescence, antagonist mode; hits give low values | max response, negative = inhibition, % | 360,000 tested, 2.5% active; in the data active = max response below about -50%; inconclusive = no clear call, values can overlap the other calls; note: % is set by controls: 0 for no effect and ±100 for the full control effect
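Cells expressing the human receptor were seeded at 1500 cells/well, incubated overnight at 37 degrees C in 5% CO2, then exposed to library compounds with dopamine controls for 90 minutes at 37 degrees C before luminescent detection.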
D1 PAM: potentiators of human D1 dopamine receptor; P21728; HEK293 TREx D1 cells, calcium flux, dopamine EC20 potentiation; potentiation, % at 10 µM; 360,000 tested, 0.036% active; AID 504651; in the data active = potentiation above about 30%; note: 0% is about no effect
D1 antagonist: antagonists of human D1 dopamine receptor; AID 504652; P21728; HEK293 TREx D1 cells, calcium flux, dopamine EC80; hits give low values; 360,000 tested, 3.2% active; activity change, negative = inhibition, % at 10 µM; in the data active = activity change below about -30%; note: % is set by controls: 0 for no effect and ±100 for the full control effect
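After overnight tetracycline induction at 30 C, force-coupled D1 HEK293 cells took up a no-wash calcium dye at room temperature. Compounds were added and monitored 180 s, and the response to EC80 dopamine was then recorded.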
* hit, by the source's call; ? = inconclusive; · = no result given. A selection: hits, their analogues and other compounds. The true share with any hit is near 6.1%.

SMILES	D1 ag	D3 ag	D3 antag	D1 PAM	D1 antagonist
COC(=O)[C@H](C)NC(=O)Nc1cccc(Br)c1	0	84*	0	-1	2
Cc1nc2c3ccccc3nc(NNC(=O)CCC(=O)N3CCCC(C)C3)n2n1 (centres undefined)	0	-6	-30	-5	-33*
Cc1ccccc1NC(=S)NCCC(c1ccccc1)c1ccccc1	4	-23	-60*	-8	-8
O=C(NCN1CCN(c2ccccn2)CC1)c1cnccn1	8	-1	0	1	24
O=C(COc1ccccc1Cl)NC(=S)Nc1ccc(CN2CCOCC2)cc1	8	3	19	-2	-2
CCCCCn1nc(C(=O)OCC(=O)c2c(N)n(C)c(=O)n(C)c2=O)c2ccccc2c1=O	1	17	69	6	-8
COc1ccc(Cl)cc1S(=O)(=O)N1CCN(CC(=O)Nc2ccccc2C(F)(F)F)CC1	1	14	·	1	15
COc1cccc(C(=O)NCCS(=O)(=O)NC2CCCC2)c1	0	-9	-74*	4	9
CCOC(=O)c1cn[nH]c1NC(=S)Nc1ccc(OC)cc1	10	1	-6	1	-39*
Cn1c(=O)cc(SCC(=O)N2CCN(c3ccccc3F)CC2)c2cc(Cl)ccc21	1	-11	·	-1	9
O=C(c1ccc(Cl)cc1)N1CCN(c2cccc3[nH]ccc23)CC1	4	3	5	-2	5
C=CCN1c2ccccc2[C@]23C[C@@H](C(=O)OC)N(C(=O)NCCC)C2=NC(C(=O)OC)=C(C(=O)OC)[C@H]13	10	-18	-10	0	-33*
COc1ccc(NC(=O)CN2CCC(n3c(C)nc4cc(F)ccc43)CC2)c(OC)c1	2	132*	-6	-5	14
c1ccc(-c2nn3c(Cn4cnc5ccccc54)nnc3s2)cc1	4	-3	14	-11	-33*
CC(=O)c1ccc(N2CCN(S(=O)(=O)c3c(C)[nH]c(C)c3C(=O)N3CCCC3)CC2)cc1	2	1	-21	1	-2
O=C(Oc1cc(=O)oc2c1c(=O)n1c3c(cccc23)CC1)c1ccccc1	4	-6	6	7	-38*
Cc1onc(-c2c(F)cccc2Cl)c1C(=O)N1CCc2ccccc21	1	34*	7	5	3
N#CC[C@H](c1ccccc1)N1CCN(Cc2ccccc2)CCC1=O	1	34*	-10	-3	0
COc1ccccc1C(=O)NCC(c1cccs1)N1CCc2ccccc21 (centres undefined)	4	-14	-53*	6	-9
O=[N+]([O-])c1cccc(S(=O)(=O)Nc2nc3ccccc3nc2Nc2cccc(S(=O)(=O)N3CCCCC3)c2)c1	20	14	-6	-6	-32*
COc1ccc(S(=O)(=O)Nc2cccc(S(=O)(=O)N3CCCCC3)c2)cc1	·	6	4	·	·
COC1=C(NCc2ccc3c(c2)OCO3)C(=O)C(OC)=C(NCc2ccc3c(c2)OCO3)C1=O	·	-5	-1	·	·
Cc1cccc(N2CCN(C(=O)CCN3C(=O)C4C5C=CC(C5)C4C3=O)CC2C)c1 (centres undefined)	1	4	-8	1	-21
CCOc1ccc2nc(N3C(=O)CNC3=S)sc2c1	5	0	-16	20	3
S=C(NCCc1c[nH]c2ccccc12)NC1CCCC1	7	3	6	1	-39*
SMILES	D1 ag	D3 ag	D3 antag	D1 PAM	D1 antagonist
O=C(CSc1nnc(COc2ccc(Cl)cc2)o1)N1CCCC1	1	9	12	-2	10
CCc1ccccc1NC(=O)Cn1c(=O)ccc2cc(S(=O)(=O)N3CCC(C)CC3)ccc21	2	-14	·	-3	14
COc1cccc(C(=O)Nc2cccc(OCc3cc(=O)n4c5c(sc4n3)CCCC5)c2)c1	5	6	·	1	-7
C/C(=N\Nc1ccc(Cl)c(C(=O)O)c1)c1ccccn1	0	-3	-10	-1	0
Fc1cc(F)c(C2SCCN2C(=S)Nc2cccc(C(F)(F)F)c2)c(F)c1 (centres undefined)	77*	-8	-20	-4	0
COc1cccc(NC(=S)N(CCCN2CCOCC2)C(C)c2cc3cccc(OC)c3o2)c1 (centres undefined)	14	-15	-12	-12	-68*
COc1ccc(-c2nnc(SCc3ccccc3F)o2)cc1	3	6	-11	0	1
Cc1ccc(NC(=O)CCCc2ccccc2)c([N+](=O)[O-])c1	2	-5	0	0	-48*
COc1cc(CN2CCN(c3ccccc3F)CC2)cc(OC)c1O	2	43*	?	-12	-29
S=C(Nc1ccc(Cl)cc1)NC1CC2CCCC(C1)N2C1CC1 (centres undefined)	135*	1	10	7	-41*
COc1ccc(NC(=O)Nc2ccc3c(c2)CCC3)c(OC)c1	-2	-17	-9	-4	·
COc1ccc([C@@H]2CC(=O)c3c(O)cc(O[C@@H]4OC(CO[C@@H]5OC(C)[C@H](O)[C@@H](O)[C@H]5O)[C@@H](O)[C@H](O)[C@H]4O)cc3O2)cc1O (some centres undefined)	·	-6	4	·	·
O=C(Nc1ccccc1C(=O)N1CCCCCC1)c1ccccc1	3	-4	-8	5	12
COc1ccc(O)c(C(=O)c2cc(C#N)c(=O)n(-c3ccc(Cl)cc3)c2)c1	14	11	17	-1	7
COc1cccc(-c2nc(CS(=O)(=O)CC(=O)NCC(C)c3ccccc3)c(C)o2)c1 (centres undefined)	70*	-9	-2	-3	6
CC(=O)Nc1ccc(S(=O)(=O)Oc2ccc(/C=N/NC(=O)c3ccc(Cl)cc3)cc2)cc1	8	-4	?	-10	-23
CN(C)C=Nc1c(Br)cc(Br)c2nonc12	415*	13	30	6	-74*
COc1ccc(Sc2ccc(-c3nc4cnccn4c3NC3CCCCC3)cc2OC)cc1	·	46*	49	·	·
Cn1ccc2cc(S(=O)(=O)N3CCN(S(=O)(=O)c4c(F)cccc4F)CC3)ccc21	2	·	·	2	7
CC(=O)N1CCc2cc(CNC(=O)Nc3ccc(Br)c(C)c3)ccc21	0	2	·	0	18
CCOC(=O)C1CCCN(c2nc3ccccc3nc2C(C#N)C(=O)NCc2ccccc2)C1 (centres undefined)	33*	6	-2	-9	-3
CC1CCCN(S(=O)(=O)c2cc3c(cc2Cl)NC(=O)CO3)C1 (centres undefined)	1	-7	·	0	-5
CCOC(=O)c1sc(Nc2nc3c(F)cccc3s2)cc1C	1	-2	11	-2	-5
COCc1cc(C)nc2sc(C(=O)NCCO)c(-n3cccc3)c12	0	6	4	-2	2
CCc1nc2ccc(C(=O)N3CCN(c4ccccc4F)CC3)cc2nc1CC	3	5	6	7	1
SMILES	D1 ag	D3 ag	D3 antag	D1 PAM	D1 antagonist
O=C(CSc1ncc(-c2ccccc2)[nH]1)Nc1cccc(C(F)(F)F)c1	4	-12	·	-3	-9
O=C(NC(C(=O)c1ccccc1)c1ccccc1)c1ccccc1 (centres undefined)	·	7	5	·	·
O=C(C1COc2ccccc2O1)N1CCN(c2nc3c(F)cccc3s2)CC1 (centres undefined)	0	9	·	-1	·
Cc1cc(C(C)(C)CC(C)(C)C)ccc1OCCOCC[N+](C)(C)Cc1ccccc1	101*	-13	-20	-1	8
O=C(NCc1ccccc1C(F)(F)F)c1cccc2c1C(=O)c1ccc(N3CCC(N4CCCCC4)CC3)cc1S2(=O)=O	·	6	12	·	·
COc1ccc2nc(N(CCN(C)C)C(=O)c3ccc4ccccc4c3)sc2c1	1	-2	-63*	2	-7
